Calls of active or inactive are those of the source. Rule for the calls: active = hit-call score of the fitted dose curve at least 0.9, where 1 is the maximum; inactive = score below 0.9.
Key:
[1] = BSK_CASM3C_SRB: Viability Assessment in the BioMAP Diversity Plus: CASM3C Assay (AID 2283050); conditions: primary human coronary artery smooth muscle cells;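 note: total protein by SRB staining as cytotoxicity measure in parallel cultures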
[2] = read-out: Thrombomodulin, THBD (gene 7056); test: BSK_CASM3C_Thrombomodulin: BioMAP Diversity Plus: CASM3C Assay for Thrombomodulin Biomarker Activity (AID 2283051); conditions: primary human coronary artery smooth muscle cells; actives raise or lower the signal;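 note: thrombomodulin protein level measured by ELISA 24 h after dosing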
[3] = read-out: Tissue Factor, F3 (gene 2152); test: BSK_CASM3C_TissueFactor: BioMAP Diversity Plus: CASM3C Assay for Tissue Factor Biomarker Activity (AID 2283052); conditions: primary human coronary artery smooth muscle cells; actives raise or lower the signal;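 note: cell surface tissue factor protein level read by ELISA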
[4] = read-out: Urokinase-type plasminogen activator receptor (uPAR), PLAUR (gene 5329); test: BSK_CASM3C_uPAR: BioMAP Diversity Plus: CASM3C Assay for Urokinase-type plasminogen activator receptor (uPAR) Biomarker Activity (AID 2283054); conditions: primary human coronary artery smooth muscle cells; actives raise or lower the signal;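 note: cell-surface uPAR protein level quantified by ELISA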
[5] = read-out: Vascular cell adhesion molecule 1 (VCAM1), VCAM1 (gene 7412); test: BSK_CASM3C_VCAM1: BioMAP Diversity Plus: CASM3C Assay for Vascular cell adhesion molecule 1 (VCAM1) Biomarker Activity (AID 2283055); conditions: primary human coronary artery smooth muscle cells; actives raise or lower the signal;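 note: VCAM-1 protein level quantified by ELISA on the cells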
[6] = read-out: Collagen III, COL3A1 (gene 1281); test: BSK_hDFCGF_CollagenIII: BioMAP Diversity Plus: hDFCGF Assay for Collagen III Biomarker Activity (AID 2283056); conditions: primary human foreskin fibroblasts; actives raise or lower the signal
Method in brief: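 ELISA read-out of collagen III from human skin fibroblast cultures sampled 24 h post-dosing. Values were derived by bidirectional fitting relative to the DMSO vehicle control.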

[7] = read-out: Epidermal growth factor receptor (EGFR), EGFR (gene 1956); test: BSK_hDFCGF_EGFR: BioMAP Diversity Plus: hDFCGF Assay for Epidermal growth factor receptor (EGFR) Biomarker Activity (AID 2283057); conditions: primary human foreskin fibroblasts; actives raise or lower the signal
Method in brief: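 Primary human foreskin fibroblasts were exposed to compound for 24 h, after which cell-surface EGFR was quantified by ELISA. Activity was fitted bidirectionally against the DMSO negative control as baseline.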

[8] = read-out: Interleukin-8 (IL8), CXCL8 (gene 3576); test: BSK_hDFCGF_IL8: BioMAP Diversity Plus: hDFCGF Assay for Interleukin-8 (IL8) Biomarker Activity (AID 2283058); conditions: primary human foreskin fibroblasts; actives raise or lower the signal
Method in brief: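 Cells used are human skin primary fibroblasts. Chemical is added, cultures run 24 h, then IL-8 is quantified by ELISA, and gain or loss versus DMSO control is fitted in both directions.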

[9] = BSK_hDFCGF_Proliferation: Cell Proliferation Assessment in the BioMAP Diversity Plus: hDFCGF Assay (AID 2283059); conditions: primary human foreskin fibroblasts;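 note: curves fitted for both rise and fall of signal versus DMSO baseline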
Method in brief: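 Steps: dose primary human dermal fibroblasts (foreskin); […] fix in 10% TCA; stain with 0.1% SRB; read 560 nm; fit gain or loss of signal against DMSO.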

[10] = read-out: Macrophage colony-stimulating factor (MCSF), CSF1 (gene 1435); test: BSK_hDFCGF_MCSF: BioMAP Diversity Plus: hDFCGF Assay for Macrophage colony-stimulating factor (MCSF) Biomarker Activity (AID 2283060); conditions: primary human foreskin fibroblasts; actives raise or lower the signal
Method in brief: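 Primary human foreskin fibroblasts dosed with chemical; 24 h later, M-CSF quantified by ELISA; curves fitted in both directions vs DMSO negative control.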

[11] = BSK_hDFCGF_SRB: Viability Assessment in the BioMAP Diversity Plus: hDFCGF Assay (AID 2283061); conditions: primary human foreskin fibroblasts;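 note: cells exposed to compound for 24 h before the read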
Method in brief: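 Readout is SRB absorbance at 560 nm, reflecting total protein in parallel cultures of human foreskin fibroblasts harvested 24 h after chemical dosing. Activity was fitted bidirectionally relative to DMSO.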

[12] = read-out: TIMP metallopeptidase inhibitor 1 (TIMP1), TIMP1 (gene 7076); test: BSK_hDFCGF_TIMP1: BioMAP Diversity Plus: hDFCGF Assay for TIMP metallopeptidase inhibitor 1 (TIMP1) Biomarker Activity (AID 2283062); conditions: primary human foreskin fibroblasts; actives raise or lower the signal
Method in brief: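 Human skin fibroblasts (primary), hDFCGF system; compound exposure 24 h; TIMP-1 by ELISA; bidirectional fit vs DMSO negative control; overt cytotoxicity by SRB in parallel wells.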

[13] = read-out: Monokine induced gamma interferon (MIG), CXCL9 (gene 4283); test: BSK_hDFCGF_MIG: BioMAP Diversity Plus: hDFCGF Assay for Monokine induced gamma interferon (MIG) Biomarker Activity (AID 2283063); conditions: primary human foreskin fibroblasts; actives raise or lower the signal
Method in brief: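 Chemicals were added to primary human foreskin fibroblast cultures, which were sampled 24 h later. MIG levels were then quantified by ELISA and responses fitted in both directions relative to DMSO.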

[14] = read-out: Matrix Metallopeptidase 1 (MMP1), MMP1 (gene 4312); test: BSK_hDFCGF_MMP1: BioMAP Diversity Plus: hDFCGF Assay for Matrix Metallopeptidase 1 (MMP1) Biomarker Activity (AID 2283064); conditions: primary human foreskin fibroblasts; actives raise or lower the signal
Method in brief: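 hDFCGF primary fibroblasts (human foreskin); chemical added; 24 h; MMP1 by ELISA; bidirectional fit vs DMSO.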

[15] = read-out: Vascular cell adhesion molecule 1 (VCAM1), VCAM1 (gene 7412); test: BSK_hDFCGF_VCAM1: BioMAP Diversity Plus: hDFCGF Assay for Vascular cell adhesion molecule 1 (VCAM1) Biomarker Activity (AID 2283065); conditions: primary human foreskin fibroblasts; actives raise or lower the signal;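 for AC50: VCAM-1 protein level quantified by ELISA after 24 h chemical exposure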
Method in brief: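 Human foreskin fibroblast primary cells, chemical exposure 24 h; VCAM-1 by ELISA; bidirectional fit, DMSO = negative control/baseline.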

[16] = read-out: Plasminogen activator inhibitor-1 (PAI1), SERPINE1 (gene 5054); test: BSK_hDFCGF_PAI1: BioMAP Diversity Plus: hDFCGF Assay for Plasminogen activator inhibitor-1 (PAI1) Biomarker Activity (AID 2283066); conditions: primary human foreskin fibroblasts; actives raise or lower the signal
Method in brief: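 Human foreskin fibroblasts in the hDFCGF system were dosed with compound for 24 h; PAI-1 was quantified by ELISA. Bidirectional curve fitting used DMSO as negative control and baseline.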

[17] = read-out: Intercellular Adhesion Molecule 1 (ICAM1), ICAM1 (gene 3383); test: BSK_KF3CT_ICAM1: BioMAP Diversity Plus: KF3CT Assay for Intercellular Adhesion Molecule 1 (ICAM1) Biomarker Activity (AID 2283067); conditions: primary human keratinocytes with fibroblasts; actives raise or lower the signal
Method in brief: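 ICAM-1 levels are measured by ELISA 24 h after dosing a primary human co-culture of keratinocytes and foreskin fibroblasts. Activity in either direction is fitted relative to DMSO vehicle.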

[18] = read-out: Interferon-gamma inducible Protein 10 (IP10), CXCL10 (gene 3627); test: BSK_KF3CT_IP10: BioMAP Diversity Plus: KF3CT Assay for Interferon-gamma inducible Protein 10 (IP10) Biomarker Activity (AID 2283068); conditions: primary human keratinocytes with fibroblasts; actives raise or lower the signal
Method in brief: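 KF3CT co-culture (keratinocytes + foreskin fibroblasts), 24 h compound, IP-10 by ELISA; bidirectional fit vs DMSO baseline.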

[19] = BSK_KF3CT_SRB: Viability Assessment in the BioMAP Diversity Plus: KF3CT Assay (AID 2283069); conditions: primary human keratinocytes with fibroblasts;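 note: total protein by sulforhodamine B staining as a cytotoxicity measure; read 24 h after compound addition; fitted for both signal gain and loss against DMSO baseline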
Method in brief: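 Keratinocytes co-cultured with foreskin fibroblasts (human primary); chemical added, 24 h; fix 10% TCA, stain 0.1% SRB, A560. Bidirectional fit vs DMSO.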

Measured: AC50

CCC(C)(c1ccc(O)cc1)c1ccc(O)cc1
active: [2] 26.5 µM | [6] 20 µM | [9] 30.4 µM | [11] 27.7 µM | [15] 20 µM
inactive: all other assays above

C[C@]12CCC(=O)C=C1CC[C@@H]1[C@@H]2CC[C@]2(C)C(=O)CC[C@@H]12
active: [9] 13.2 µM
not listed: [18]
inactive: all other assays above

ClC1=C(Cl)[C@]2(Cl)[C@@H]3[C@@H](Cl)[C@H]4O[C@H]4[C@@H]3C1(Cl)C2(Cl)Cl
active: [9] 5.9 µM | [11] 5.55 µM
inactive: all other assays above

C[C@]12CCC(=O)C=C1CC[C@@H]1[C@@H]2CC[C@@]2(C)[C@H]1CC[C@]2(C)O
not listed: [18]
inactive: all other assays above

Cc1cc(O)ccc1Cl
inactive: all assays above

Cc1cc2c3c(c1)C(c1ccccc1)=N[C@@H](NC(=O)c1ccncc1)C(=O)N3CC2
active: [9] 11.5 µM | [14] 14 µM | [16] 5.53 µM
inactive: all other assays above

Nn1cnnc1
not listed: [18]
inactive: all other assays above

Oc1ccc(Cl)cc1Cl
not listed: [18]
inactive: all other assays above

Cc1ccccc1O
not listed: [18]
inactive: all other assays above

CC#Cc1cc(C)nc(Nc2ccccc2)n1
inactive: all assays above

CCC(=O)O[C@H]1CC[C@H]2[C@@H]3CCC4=CC(=O)CC[C@]4(C)[C@H]3CC[C@]12C
inactive: [1] | [2] | [3] | [4] | [5] | [7]
active: [8] 38.2 µM | [9] 30.6 µM | [10] 31.3 µM | [11] 36.1 µM | [12] 33.8 µM | [13] 36.9 µM | [14] 35.9 µM | [15] 31.4 µM | [16] 39.1 µM | [17] 37.5 µM | [19] 36.3 µM

C1CC2OC2CC1C1CO1 (stereo unspecified)
inactive: all assays above

Clc1ccc(C(c2ccccc2Cl)C(Cl)(Cl)Cl)cc1 (stereo unspecified)
inactive: [3] | [7]
active: [1] 22.8 µM | [2] 19.6 µM | [4] 25.6 µM | [5] 11.7 µM | [6] 6.51 µM | [8] 10.8 µM | [9] 6.94 µM | [10] 8.37 µM | [11] 6.8 µM | [12] 9.41 µM | [13] 18.5 µM | [14] 9.47 µM | [15] 6.32 µM | [16] 5.83 µM | [17] 22.8 µM | [19] 21.1 µM

CCCCCCCCOC(=O)c1ccccc1C(=O)OCCCCCCCC
not listed: [18]
inactive: all other assays above

Cc1cccc(C)c1N
not listed: [18]
inactive: all other assays above

C=CC(N)=O
not listed: [18]
inactive: all other assays above

Cc1ccc(O)c(C)c1
active: [9] 12.4 µM
not listed: [18]
inactive: all other assays above

CO/C=C(/C(=O)OC)c1ccccc1COc1cccc(C(F)(F)F)n1
active: [6] 1.75 µM | [9] 4.78 µM | [10] 7.27 µM | [11] 10.7 µM | [14] 6.92 µM | [16] 11.1 µM
inactive: all other assays above

Clc1ccc(Cl)cc1
not listed: [18]
inactive: all other assays above

CCOC(=O)C(O)(c1ccc(Cl)cc1)c1ccc(Cl)cc1
active: [1] 29.5 µM | [2] 15 µM | [5] 20 µM | [6] 30.2 µM | [9] 30.9 µM | [10] 20 µM | [13] 14.3 µM | [15] 26.9 µM | [16] 13.2 µM
inactive: [3] | [4] | [7] | [8] | [11] | [12] | [14] | [17] | [19]

From PubChem BioAssay (EPA / NIEHS)
